# Test results taken from PubChem BioAssay (Tox21).
# Values joined by “and” are separate entries in the source; they are usually repeats but may differ in a detail not shown here. Equal entries are not always repeated. The source holds several records for some structures; these can differ, active in one and inactive in another. Active and inactive are the calls of the source. Where a call stands in place of a potency, no number is given. Unless noted, the call rests on the fitted dose curve; in most records, active means well fitted curve in the direction sought with a large enough effect in the repeat runs; inconclusive means weak or mixed curves; inactive means no such curve, though single readings can be large; an effect the other way counts as inactive or inconclusive.
# Key:
# [1] = qHTS assay to identify small molecule antagonists of the thyroid receptor (TR) signaling pathway - cell viability counter screen (AID 743064); further: nearly all actives have a fitted effect of over 50% in size; further: potency means the concentration at half of the fitted maximal effect
# In short: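 Compounds were tested on GH3.TRE-Luc cells in the presence of T3 at 1 nM final. Following 23.5 h at 37 °C, cell viability was quantified by CellTiter-Fluor.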
# [2] = qHTS assay to identify small molecule antagonists of the thyroid receptor (TR) signaling pathway (AID 743065); further: nearly all actives have a fitted effect of over 55% in size; further: potency means the concentration at half of the fitted maximal effect
# In short: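 Antagonism measured as loss of luciferase signal in GH3 cells stably carrying a TRE-luciferase reporter, co-treated with compound and T3 (1 nM final) for 23.5 h at 37 C. Viability was read in the same well by CellTiter-Fluor.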
# [3] = test system: thyroid hormone receptor (rat, GH3 cells); assay: qHTS assay to identify small molecule agonists of the thyroid receptor (TR) signaling pathway (AID 743066; calls by dose curve)
# [4] = molecular target: Estrogen receptor (Homo sapiens) (UniProt P03372); assay: qHTS assay to identify small molecule antagonists of the estrogen receptor alpha (ER-alpha) signaling pathway (AID 743069; active means well fitted curve in the direction sought with a large enough effect in the signal ratio in the repeat runs, not every such curve was filed as active; inconclusive means weak or mixed curves, or effect the other way; inactive means no such curve, though single readings can be large or run the other way; the % refers to the signal ratio)
# In short: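 Compound effects are measured against 17beta-estradiol stimulation in HEK293 cells with a UAS-controlled beta-lactamase reporter for ER-alpha. Exposure lasts 18 hr at 37C; LiveBLAzer B/G FRET substrate follows for 2 hr at room temperature.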
# [5] = qHTS assay to identify small molecule antagonists of the estrogen receptor alpha (ER-alpha) signaling pathway - cell viability counter screen (AID 743074; calls by dose curve;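 further: HEK293 cells carrying ER-alpha-UAS-bla reporter stimulated with 17beta-estradiol; nearly all actives have a fitted effect of over 45% in size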; further: potency means the concentration at half of the fitted maximal effect)
# [6] = molecular target: Estrogen receptor (Homo sapiens) (UniProt P03372); assay: qHTS assay to identify small molecule agonists of the estrogen receptor alpha (ER-alpha) signaling pathway (AID 743075; calls by dose curve; further: potency means the concentration at half of the fitted maximal effect)
# [7] = molecular target: Estrogen receptor (Homo sapiens) (UniProt P03372); assay: qHTS assay to identify small molecule agonists of the estrogen receptor alpha (ER-alpha) signaling pathway using the BG1 cell line (AID 743079); further: nearly all actives have a fitted effect of over 20% in size; further: potency means the concentration at half of the fitted maximal effect
# [8] = qHTS assay to identify small molecule antagonists of the estrogen receptor alpha (ER-alpha) signaling pathway using the BG1 cell line (AID 743080; calls by dose curve;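 further: BG1 cells stimulated with 17beta-estradiol alongside compound; series mostly up to about 70 µM; nearly all actives have a fitted effect of over 25% in size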)
# In short: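 After 5 days in phenol-red-free 10% charcoal-stripped FBS medium, BG1-Luc-4E2 cells were seeded, left 24 h at 37 C, co-treated with compounds and 17beta-estradiol for 21.5 h, then assayed for viability and luciferase.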
# [9] = qHTS assay to identify small molecule antagonists of the estrogen receptor alpha (ER-alpha) signaling pathway using the BG1 cell line - cell viability counter screen (AID 743081);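 further: compound given together with 17beta-estradiol as the ER stimulus; nearly all actives have a fitted effect of over 45% in size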; further: potency means the concentration at half of the fitted maximal effect
# [10] = molecular target: Aromatase (Homo sapiens) (UniProt P11511); assay: qHTS assay to identify aromatase inhibitors (AID 743083); further: nearly all actives have a fitted effect of over 55% in size; further: potency means the concentration at half of the fitted maximal effect
# Aromatase (Homo sapiens), sequence (P11511 whole entry, looked up): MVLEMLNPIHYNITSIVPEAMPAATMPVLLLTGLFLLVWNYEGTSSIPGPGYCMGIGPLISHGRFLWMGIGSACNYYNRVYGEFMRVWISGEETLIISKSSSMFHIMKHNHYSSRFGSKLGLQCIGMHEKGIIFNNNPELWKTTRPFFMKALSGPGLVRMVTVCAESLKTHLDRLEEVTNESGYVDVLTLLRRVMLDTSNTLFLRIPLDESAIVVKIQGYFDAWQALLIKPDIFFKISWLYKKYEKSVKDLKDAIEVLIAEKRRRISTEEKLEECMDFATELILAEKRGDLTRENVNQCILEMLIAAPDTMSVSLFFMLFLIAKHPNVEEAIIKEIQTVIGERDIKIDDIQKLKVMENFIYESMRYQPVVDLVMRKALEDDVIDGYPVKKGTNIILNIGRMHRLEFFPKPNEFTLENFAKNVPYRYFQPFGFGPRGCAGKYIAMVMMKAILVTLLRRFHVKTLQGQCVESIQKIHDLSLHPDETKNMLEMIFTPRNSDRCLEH
# Estrogen receptor (Homo sapiens), sequence (P03372 whole entry, looked up): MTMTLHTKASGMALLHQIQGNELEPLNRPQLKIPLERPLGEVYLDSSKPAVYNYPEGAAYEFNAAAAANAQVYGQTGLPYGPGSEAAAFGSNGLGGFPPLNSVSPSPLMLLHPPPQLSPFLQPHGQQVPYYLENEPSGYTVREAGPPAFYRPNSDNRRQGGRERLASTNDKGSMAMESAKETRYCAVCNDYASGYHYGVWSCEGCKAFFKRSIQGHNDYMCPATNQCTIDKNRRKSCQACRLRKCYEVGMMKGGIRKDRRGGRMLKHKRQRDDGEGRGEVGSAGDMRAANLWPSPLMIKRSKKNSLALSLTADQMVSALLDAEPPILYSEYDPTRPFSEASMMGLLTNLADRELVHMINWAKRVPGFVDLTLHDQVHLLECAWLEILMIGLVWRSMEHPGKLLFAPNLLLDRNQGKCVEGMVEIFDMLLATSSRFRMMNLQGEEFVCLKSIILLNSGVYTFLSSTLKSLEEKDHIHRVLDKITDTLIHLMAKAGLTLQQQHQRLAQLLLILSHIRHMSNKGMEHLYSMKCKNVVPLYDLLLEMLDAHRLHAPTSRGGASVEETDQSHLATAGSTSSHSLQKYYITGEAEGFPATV
SMILES,Potency [1],Potency [2],Potency [3],Potency [4],Potency [5],Potency [6],Potency [7],Potency [8],Potency [9],Potency [10]
OCC1(CO)COC(C(Cl)(Cl)Cl)OC1,inactive,inactive,inactive,inactive,inactive,inactive,inactive,inactive,inactive,inactive
CCCOC(=O)c1ccc(O)cc1,inactive,inactive,inactive,,inactive,26.8 µM [activator] (active) and 24.5 µM [inconclusive] (active),21.1 µM (active) and 16.1 µM (active),,inactive,inactive
CN(Cc1ccccc1)Cc1ccccc1,inactive,inactive,inactive,,inactive,inactive,inactive,inactive,inactive,inactive
CCN(CC)C(=O)c1cccnc1,inactive,inactive,inactive,,inactive,,,,inactive,
C(=C\c1ccncc1)/c1ccccc1,inactive,inactive,inactive,,inactive,inactive,13.3 µM (active),,inactive,inactive and 21.1 µM (active)
COC1=C(OC)C(=O)C(C/C=C(\C)CC/C=C(\C)CC/C=C(\C)CC/C=C(\C)CC/C=C(\C)CC/C=C(\C)CC/C=C(\C)CC/C=C(\C)CC/C=C(\C)CCC=C(C)C)=C(C)C1=O,inactive,inactive,inactive,,inactive,inactive,inactive,inactive,inactive,inactive
O=C(O)CCCC/C=C(\c1ccccc1)c1cccnc1,inactive,inactive,inactive,,inactive,inactive,inactive,inactive,inactive,inactive
COc1c(Br)cc(Br)c(C)c1Br,inactive,inactive,inactive,,inactive,,,,inactive,
CC(C)=CCC/C(C)=C/CC/C(C)=C/CC/C=C(\C)CC/C=C(\C)CCC=C(C)C,inactive,inactive,inactive,,inactive,inactive,inactive,inactive,inactive,inactive
CC[C@@H](C(=O)[C@@H](C)[C@@H](O)[C@H](C)CCc1ccc(C)c(O)c1C(=O)O)[C@H]1O[C@](CC)([C@H]2CC[C@](O)(CC)[C@H](C)O2)C[C@@H]1C,3.35 µM (active),1.33 µM (active),inactive,,19 µM (active),inactive,inactive,,,inactive
NCc1cccc(C2CCN(C(=O)c3ccc(C#Cc4ccccc4F)o3)CC2)c1,7.7 µM (active),7.7 µM (active),inactive,,54.9 µM (active),inactive,,,,68.6 µM (active)
CCN1CCCC1CNC(=O)c1cc(S(=O)(=O)CC)ccc1OC (stereo not drawn),inactive,inactive,inactive,,inactive,,,,inactive,inactive
NC(N)=NCCCCN=C(N)N,inactive,inactive,inactive,,inactive,5.35 µM [inconclusive] (active),0.473 µM (active),inactive,,inactive
C=CC(N)CCC(=O)O (stereo not drawn),inactive,inactive,inactive,,inactive,inactive,inactive,inactive,inactive,inactive
CC(C)c1ccc2sc3ccccc3c(=O)c2c1,inactive,inactive,inactive,,inactive,inactive,6.11 µM (active),,inactive,inactive
CC(C)NCC1CCc2cc(CO)c([N+](=O)[O-])cc2N1 (stereo not drawn),inactive,inactive,inactive,,inactive,inactive,inactive,inactive,,inactive
CCOC(=O)Cc1ccc(-c2ccccc2)cc1,inactive,inactive,inactive,,inactive,inactive,inactive,inactive,inactive,inactive
NC[C@@H]1CC[C@@H](N)[C@@H](O[C@H]2[C@H](O)[C@@H](O[C@H]3O[C@H](CO)[C@@H](O)[C@H](N)[C@H]3O)[C@H](N)C[C@@H]2N)O1,inactive,inactive,inactive,,inactive,inactive,11.9 µM (active),inactive,inactive,inactive
CCOc1ccc(NC(=S)Nc2ccc(OCC)cc2)cc1,inactive,inactive,inactive,,inactive,inactive,inactive,inactive,inactive,inactive
C=CCN1C(=O)C(CC(C)C)NC1=S (stereo not drawn),inactive,inactive,inactive,,inactive,inactive,inactive,inactive,inactive,inactive
COc1cc(/C=C/C(=O)CC(=O)/C=C/c2ccc(O)c(OC)c2)ccc1O,23.7 µM (active) and inactive and 13.8 µM (active),23.7 µM (active) and 17.3 µM (active),inactive,,inactive and 49.3 µM (active),inactive,23.7 µM (active) and inactive,inactive,inactive and 54.8 µM (active),inactive and 48.9 µM (active)
CCOC(=O)COc1ccc2c(=O)cc(-c3ccccc3)oc2c1,inactive,inactive,inactive,,inactive,inactive,inactive,inactive,inactive,inactive
